Assay outcomes (PubChem)
DT40 TDP1 CPT: qHTS for Inhibitors of human tyrosyl-DNA phosphodiesterase 1 (TDP1): qHTS in cells in presence of CPT; chicken DT40 Tdp1-/-;hTDP1 cells + 20 nM CPT, ATP luminescence, 48 h; Potency, µM (titrated, usually from 46.2 µM), without a hit: at the top dose activity change, negative = growth inhibition, actives largely listed as inhibitors; actives 12% (n = 420,000); note: % is set by controls: 0 for no effect and ±100 for the full control effect; nearly all actives have a fitted effect of over 55% in size
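Chicken DT40 Tdp1-/- cells complemented with human TDP1, 400 cells/well, exposed to compounds plus 20 nM camptothecin for at least 48 h at 37 C; viability read as ATP content by CellTiter-Glo luminescence.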
DT40 TDP1 no CPT: qHTS for Inhibitors of human tyrosyl-DNA phosphodiesterase 1 (TDP1): qHTS in cells in absence of CPT | DT40 Tdp1-/- hTDP1 cells, no CPT, ATP luminescence, 48 h | actives 15% (n = 420,000) | Potency, µM (doses to about 46.2 µM), inactives show top-dose activity change, negative = growth inhibition, actives largely listed as inhibitors | AID 686978, 2013; note: % is set by controls: 0 for no effect and ±100 for the full control effect; nearly all actives have a fitted effect of over 55% in size
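Luminescent ATP content (CellTiter-Glo) served as the growth readout. Knockout chicken DT40 cells expressing human TDP1 were exposed to compounds without camptothecin for a minimum 48 hr at 37 °C.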
TDP1 inh: qHTS Assay for Inhibitors of Tyrosyl-DNA Phosphodiesterase (TDP1); Tyrosyl-DNA phosphodiesterase 1 (Homo sapiens), Q9NUW8; recombinant TDP1, AlphaScreen DNA substrate cleavage; Potency, µM (series often up to 130 µM), inactives show top-dose activity change, negative = inhibition, usual class: inhibitors; actives 0.28% (n = 350,000); AID 485290, 2010; note: % is set by controls: 0 for no effect and ±100 for the full control effect; nearly all actives have a fitted effect of over 40% in size
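Here, a 5' biotin and 3' phosphotyrosine-FITC DNA oligonucleotide reports Tdp1 activity: intact substrate bridges AlphaScreen beads, while cleavage leaves a 3' phosphate and drops signal. All incubations at room temperature.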
ClpP mod: qHTS Assay for Activators of ClpP. ATP-dependent Clp protease proteolytic subunit (Bacillus subtilis (strain 168)), P80244. purified B. subtilis ClpP, FRET peptide cleavage, 20 min. Potency, µM (titrated, usually from 57.5 µM), for the others: top-dose activity change, negative = active. actives 1.9% (n = 340,000); active = well fitted falling curve with a large enough effect; inconclusive = small, poorly fitted or top-dose-only effect; inactive = no such curve, though single readings can be large or run the other way; note: the source files actives as falling curves though it sought activators and does not explain the sign; nearly all actives have a fitted effect of over 65% in size
Target sequence (P80244 whole entry, looked up): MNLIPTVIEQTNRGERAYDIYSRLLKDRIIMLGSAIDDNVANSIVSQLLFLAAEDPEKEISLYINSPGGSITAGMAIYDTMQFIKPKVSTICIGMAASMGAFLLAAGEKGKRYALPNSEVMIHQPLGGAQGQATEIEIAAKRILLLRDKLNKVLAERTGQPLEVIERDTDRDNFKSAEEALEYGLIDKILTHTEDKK
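Purified B. subtilis ClpP, 10 microg/mL final in Tris/HCl pH8 with KCl, BSA, glycerol and Tween-20, cleaved an Abz/nitrotyrosine-quenched decapeptide. Fluorescence (ex 320, em 430) was read at 0 and 20 min at room temperature. Delta was normalized to 5.8 microM ADEP and DMSO/no-enzyme controls.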
An asterisk follows results filed as active; u = inconclusive; x = no result shown; [ ] = another dose, or the depositor's remark. Compounds with a hit are over-represented: about 17% of the library has one in this group of screens. Unless noted, calls come from the whole dose curve; as a rule, active = well fitted curve in the direction sought with a large enough effect; inconclusive = small, poorly fitted or top-dose-only effect, or another doubt; inactive = no such curve, though single readings can be large; an effect the other way counts as inactive or inconclusive. Potency is the fitted concentration of half-maximal effect.

SMILES	DT40 TDP1 CPT	DT40 TDP1 no CPT	TDP1 inh	ClpP mod
CC(C)(C)c1ccc(C(=O)Nc2cccc3c(=O)[nH][nH]c(=O)c23)cc1	1.6%	-5.6%	-1.2%	-2.9%
COCc1cc(C)nc2sc(C(=O)NN)c(-n3cccc3)c12	-5.4%	-29.4%	2.6%	x
O=C(O)c1ccccc1C(=O)Nc1ccccn1	-0.9%	-4.0%	1.1%	-5.9%
O=C1CC2(CCN(C(=O)c3ccc(F)cc3)CC2)Oc2ccccc21	-15.0%	-26.4%	-0.2%	x
Cc1cccc2sc(NNC(=O)c3cc(-c4cccs4)nc4ccccc34)nc12	4.11µM*	4.11µM*	3.9%	3.9%
CCCS(=O)(=O)NC(=O)C1(C)CCCN(C(=O)c2cc(OC)c(OC)c(OC)c2)C1 (stereo unspecified)	4.0%	-16.9%	x	0.2%
CC(C)(C)c1ccc(N2C[C@@H](COc3ccc(C(=O)O)cc3)CC2=O)cc1	x	x	8.9%	x
O=c1c2ccccc2oc2ccccc12	-4.6%	-13.8%	-11.3%[56.1 µM]	x
C[C@@H]1CN2[C@H](c3ccc(Br)cc3)[C@H](C)CC[C@H]2C(=O)O1	x	x	5.8%[21 µM]	x
O=C1Nc2ccccc2C(=O)N2C[C@@H](O)C[C@H]12	30.3%	3.0%	x	x
CC(O)CNC(=O)Cc1cc(=O)[nH]c(=O)[nH]1 (stereo unspecified)	-0.9%	4.1%	-1.3%	-1.3%
Cc1ccc(NC(=O)Cn2c(O)c(N=NC(=O)c3cc4ccccc4cc3O)c3ccccc32)cc1	7.31µM*	7.31µM*	2.3%	-1.6%
CCOc1cccc2sc(N(Cc3cccnc3)C(=O)c3ccc(C#N)cc3)nc12	18.4µM*	23.1µM*	2.6%	1.0%
COCc1cc(C)nc2sc3c(c12)NC(c1ccccc1C(=O)O)N(c1cccc(C(F)(F)F)c1)C3=O (stereo unspecified)	29.1µM*	u	2.3%	-16.3%
Cc1cc(C)c(Cn2c3ccccc3c3cnn(CC(=O)N4CCCCCC4)c(=O)c32)c(C)c1	23.1µM*	23.1µM*	-2.5%	-3.6%
Cc1ccccc1CSc1nc2c(c(=O)[nH]1)CCCC2	x	x	2.0%	x
COc1ccccc1NC(=O)CCN1C(=O)C2C3CCC(C3)C2C1=O (stereo unspecified)	4.2%	2.7%	2.0%	0.6%
Clc1ccc(-c2cc3nc(NCc4cccc(Cl)c4)ccn3n2)cc1	u	25.9µM*	x	5.1%
Cc1cccc(-c2noc(CN(C(=O)CCc3ccccc3)C(C)C)n2)c1	29.1µM*	u	0.0%	-2.4%
CC[C@]12c3[nH]c4cc(CCC(=O)N(C)C)ccc4c3CCN1C(=O)[C@@H](CC(=O)NCC13CC4CC(CC(C4)C1)C3)C[C@@H]2C(=O)N1CCN(C(=O)c2ccco2)CC1	u	16.4µM*	1.4%[56.1 µM]	0.9%
COc1ccc(C(=O)C2CCCN(C(=O)c3cc(C)nc(C)n3)C2)cc1OC (stereo unspecified)	-16.0%	-15.9%	0.0%	x
c1ccc(-c2nc3c4ccccc4ccn3c2CN2CCCCC2)cc1	u	20.6µM*	x	x
O=C(Nc1nnc(SCc2ccccn2)s1)C1CC(=O)N(c2ccc(F)cc2)C1 (stereo unspecified)	-12.6%	-17.8%	3.9%	-2.7%
O=C(Nc1nc2ccc(F)cc2s1)c1cccs1	u	-10.0%	2.6%	-19.1%
COC(=O)[C@H](C)NC(=O)Nc1ccccc1C(F)(F)F	11.0%	-14.0%	0.0%	1.2%
SMILES	DT40 TDP1 CPT	DT40 TDP1 no CPT	TDP1 inh	ClpP mod
COC(=O)c1cc2sccc2n1CC(=O)Nc1ccc(C)cc1C	-26.3%	-23.1%	1.0%	-1.9%
CN(C)c1ccc(-c2ccnc3c2CC(C)(C(=O)Nc2ccc(Cl)c(C(F)(F)F)c2)O3)cc1 (stereo unspecified)	u	5.17µM*	x	4.5%
COc1ccc(-c2nnc(SCCOc3ccccc3C)o2)cc1OC	u	18.4µM*	5.7%	-10.6%
Cc1cc(N2CCN(c3ccccc3)CC2)nc(-c2ccccc2)n1	23.1µM*	10.3µM*	4.4%	-4.0%
CCOc1ccccc1NC(=O)CSc1nc2c(oc3ccccc32)c(=O)n1-c1ccc(F)cc1	8.2µM*	6.51µM*	4.9%	-8.2%
CC1CCN(C(=O)NC(=O)c2ccc(Cl)cc2)CC1	-24.6%	12.2%	3.5%	0.5%
Cc1ccc(-n2nc(CO)c(C(=O)NCCc3ccccc3)n2)cc1C	-14.0%	u	4.7%	u
Cc1ccc(C(C(=O)NC2CCCCC2)N(Cc2ccccc2)C(=O)Cc2c[nH]c3ccccc23)o1 (stereo unspecified)	u	u	4.6%	-1.3%
O=C(Cn1c(O)c(N=NC(=O)c2ccncc2)c2ccccc21)Nc1ccccc1	-15.8%	-11.2%	3.7%	x
Cc1cccc(Cn2c(=O)n(-c3ccccc3C)c(=O)c3c2c2cc(C)ccc2n3C)c1	23.1µM*	20.6µM*	0.0%	4.1%
CCOC(=O)N1CCN(C(=O)c2ccc(Cn3c(=S)[nH]c4cc5c(cc4c3=O)OCO5)cc2)CC1	23.1µM*	16.4µM*	6.6%	-2.7%
O=C1CN(S(=O)(=O)c2cc(C(F)(F)F)ccc2Cl)CCN1	0.5%	4.2%	0.1%	-24.6%
COc1ccc(C(=O)c2ccc(OC)c(Br)c2)cc1Br	18.4µM*	20.6µM*	2.7%	1.2%
Cc1nc(-c2ccc(F)cc2)sc1CCNC(=O)c1ccc(C(C)(C)C)cc1	14.6µM*	16.4µM*	3.8%	4.3%
O=C1C=C(NCc2ccccc2)c2ccccc2C1=O	5.8µM*	14.6µM*	3.7%	-5.2%
CCOc1ccc(C(=O)NCCNC(=O)c2ccc(OCC)cc2)cc1	-0.6%	19.9%	x	x
CS(=O)(=O)N(CC(=O)N1CCCCCC1)c1cccc(F)c1	6.6%	6.9%	x	0.1%
CCN(CC)S(=O)(=O)c1ccc(NC(=O)COC(=O)CNS(=O)(=O)/C=C/c2ccccc2)cc1	-10.0%	u	6.7%	-2.1%
Cc1ccc2nc(CSc3nnc(NC(=O)C(C)C)s3)cc(=O)n2c1	u	u	0.0%	-11.0%
